Results filed as inconclusive are left out. Active and inactive are the calls of the source. Unless noted, the call rests on the fitted dose curve; in most records, active means well fitted curve in the direction sought with a large enough effect in the repeat runs; inconclusive means weak or mixed curves; inactive means no such curve, though single readings can be large; an effect the other way counts as inactive or inconclusive.
Assays:
[1] = qHTS assay to test for compound auto fluorescence at 535 nm (green) in HEK293 cells (AID 720680)
[2] = qHTS assay to test for compound auto fluorescence at 535 nm (green) in HEK293 cell free culture (AID 720682)
How it was run: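 No cells present: wells hold DMEM supplemented with 10% FBS, into which compound or vehicle is pinned. Green emission is then recorded (485 nm excitation, 535 nm emission) and scaled to fluorescein.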

[3] = qHTS assay to test for compound auto fluorescence at 590 nm (red) in HEK293 cell free culture (AID 720683)
How it was run: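 Tox21 10K library compounds were pinned into cell-free DMEM with 10% FBS and fluorescence was read at excitation 540 nm. Activity is expressed as Rose Bengal sodium equivalency.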

[4] = qHTS assay to test for compound auto fluorescence at 590 nm (red) in HepG2 cell free culture (AID 720684)
How it was run: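 Ex 540 / Em 590 nm read of compound in cell-free MEM (10% FBS). Rose Bengal sodium reference.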

[5] = qHTS assay to test for compound auto fluorescence at 460 nm (blue) in HepG2 cell free culture (AID 720685)
How it was run: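 Cell-free plates of MEM plus 10% FBS received 23 nL compound or DMSO vehicle; blue-channel (405/460 nm) intensity scored against triamterene as reference fluorophore.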

[6] = qHTS assay to test for compound auto fluorescence at 535 nm (green) in HepG2 cell free culture (AID 720686)
[7] = qHTS assay to test for compound auto fluorescence at 460 nm (blue) in HepG2 cells (AID 720687)
How it was run: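 Cells (2,000/well in MEM with 10% FBS) attached overnight at 37 C, then were exposed to compound or DMSO for 1 hr at 37 C, 5% CO2. Fluorescence read at Ex/Em 405/460 nm, expressed as triamterene-equivalent signal.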

[8] = biological target: Glucocorticoid receptor (Homo sapiens) (UniProt P04150); test: qHTS assay to identify small molecule agonists of the glucocorticoid receptor (GR) signaling pathway (AID 720691; active means well fitted activation curve with a large enough effect in the signal ratio in the repeat runs, not every such curve was filed as active; the % refers to the signal ratio)
Chain of Glucocorticoid receptor (Homo sapiens) (P04150 whole entry, looked up): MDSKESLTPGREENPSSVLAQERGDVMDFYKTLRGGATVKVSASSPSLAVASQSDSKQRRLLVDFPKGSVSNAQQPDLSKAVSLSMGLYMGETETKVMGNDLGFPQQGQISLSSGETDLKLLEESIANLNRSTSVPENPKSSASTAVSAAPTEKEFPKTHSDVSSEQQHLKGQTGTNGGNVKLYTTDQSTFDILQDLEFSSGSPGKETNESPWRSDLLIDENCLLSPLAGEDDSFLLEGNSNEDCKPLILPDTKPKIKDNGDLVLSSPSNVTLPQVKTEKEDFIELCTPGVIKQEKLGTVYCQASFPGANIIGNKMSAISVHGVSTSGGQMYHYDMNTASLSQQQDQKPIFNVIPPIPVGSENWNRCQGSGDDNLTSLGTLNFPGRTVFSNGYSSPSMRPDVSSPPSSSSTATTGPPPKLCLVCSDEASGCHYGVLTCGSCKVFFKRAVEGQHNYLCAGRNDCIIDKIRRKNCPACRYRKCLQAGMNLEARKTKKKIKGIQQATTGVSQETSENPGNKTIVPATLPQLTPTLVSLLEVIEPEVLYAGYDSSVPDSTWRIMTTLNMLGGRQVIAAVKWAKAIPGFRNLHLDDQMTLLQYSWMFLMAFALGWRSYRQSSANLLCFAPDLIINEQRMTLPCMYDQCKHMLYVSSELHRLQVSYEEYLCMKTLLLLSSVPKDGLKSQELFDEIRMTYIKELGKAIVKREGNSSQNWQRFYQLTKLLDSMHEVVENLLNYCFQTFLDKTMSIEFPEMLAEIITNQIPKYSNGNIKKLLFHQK
How it was run: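 Compounds in DMSO, alongside positive controls, were added to GR-bla HeLa reporter cells and incubated 18 h at 37 C; GRE-driven beta-lactamase was detected by fluorescence after 2 h with FRET substrate at room temperature.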

[9] = biological target: Glucocorticoid receptor (Homo sapiens) (UniProt P04150); test: qHTS assay to identify small molecule antagonists of the glucocorticoid receptor (GR) signaling pathway (AID 720692; active means well fitted inhibition curve with a large enough effect in the signal ratio in the repeat runs, not every such curve was filed as active; the % refers to the signal ratio)
How it was run: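 In a 1536-well cell format, compounds were added 4 h after seeding GR-bla HeLa cells, together with dexamethasone at 5 nM final; reporter activity was measured by FRET-substrate fluorescence following 18 h at 37 C.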

[10] = qHTS assay to identify small molecule antagonists of the glucocorticoid receptor (GR) signaling pathway - cell viability counter screen (AID 720693); further: nearly all actives have a fitted effect of over 55% in size
[11] = qHTS assay for identifying genotoxic compounds that show differential cytotoxicity against isogenic chicken DT40 cell lines with known DNA damage response pathways - Rev3 mutant cell line (AID 743014); further: nearly all actives have a fitted effect of over 55% in size
[12] = qHTS assay to identify small molecule antagonists of the androgen receptor (AR) signaling pathway - cell viability counter screen (AID 743033; further: nearly all actives have a fitted effect of over 45% in size)
[13] = qHTS assay to identify small molecule antagonists of the androgen receptor (AR) signaling pathway using the MDA cell line - cell viability counter screen (AID 743041; further: nearly all actives have a fitted effect of over 45% in size)
How it was run: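 In this qHTS counter assay, fluorescence intensity after CellTiter-Fluor addition indicated viability of MDA-kb2 AR-luc cells given compounds and R1881 for 16 h at 37C.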

[14] = qHTS assay for identifying genotoxic compounds that show differential cytotoxicity against isogenic chicken DT40 cell lines with known DNA damage response pathways - wild type cell line (AID 743012); further: nearly all actives have a fitted effect of over 60% in size
How it was run: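 Viability of DNA repair-proficient chicken DT40 cells was assessed by CellTiter-Glo luminescence following 40 h compound exposure at 37 C/5% CO2.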

[15] = qHTS assay for identifying genotoxic compounds that show differential cytotoxicity against isogenic chicken DT40 cell lines with known DNA damage response pathways - Rad54/Ku70 mutant cell line (AID 743015); further: nearly all actives have a fitted effect of over 60% in size
[16] = biological target: Androgen receptor (Homo sapiens) (UniProt P10275); test: qHTS assay to identify small molecule antagonists of the androgen receptor (AR) signaling pathway using the MDA cell line (AID 743042; further: nearly all actives have a fitted effect of over 55% in size)
Chain of Androgen receptor (Homo sapiens) (P10275 whole entry, looked up): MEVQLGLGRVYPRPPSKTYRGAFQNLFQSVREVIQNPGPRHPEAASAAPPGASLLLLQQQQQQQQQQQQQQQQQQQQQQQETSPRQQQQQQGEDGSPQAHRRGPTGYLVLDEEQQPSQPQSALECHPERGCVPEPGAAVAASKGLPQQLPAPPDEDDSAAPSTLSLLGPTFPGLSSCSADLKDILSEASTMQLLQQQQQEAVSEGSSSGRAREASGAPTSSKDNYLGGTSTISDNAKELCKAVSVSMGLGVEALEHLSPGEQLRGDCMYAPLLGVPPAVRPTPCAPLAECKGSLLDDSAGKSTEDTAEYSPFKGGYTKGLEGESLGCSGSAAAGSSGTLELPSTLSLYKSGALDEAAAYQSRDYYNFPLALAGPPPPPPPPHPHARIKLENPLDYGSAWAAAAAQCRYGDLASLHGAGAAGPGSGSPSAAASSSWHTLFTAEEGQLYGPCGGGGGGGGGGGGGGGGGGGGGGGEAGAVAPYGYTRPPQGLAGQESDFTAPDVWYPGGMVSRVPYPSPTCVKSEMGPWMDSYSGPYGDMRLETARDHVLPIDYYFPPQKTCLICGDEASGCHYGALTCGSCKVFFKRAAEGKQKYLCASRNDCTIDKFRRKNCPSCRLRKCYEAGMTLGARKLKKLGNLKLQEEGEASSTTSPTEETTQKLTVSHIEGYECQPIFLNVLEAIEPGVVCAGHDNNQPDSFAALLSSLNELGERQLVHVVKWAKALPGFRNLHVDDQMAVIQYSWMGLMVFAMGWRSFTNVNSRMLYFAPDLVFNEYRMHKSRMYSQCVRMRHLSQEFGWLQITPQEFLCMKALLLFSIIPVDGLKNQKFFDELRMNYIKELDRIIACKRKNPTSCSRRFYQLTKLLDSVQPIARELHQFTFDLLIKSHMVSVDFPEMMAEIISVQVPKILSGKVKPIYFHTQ
How it was run: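 MDA-kb2 cells (human breast carcinoma, stably carrying an MMTV-luciferase reporter responsive to AR and GR) were plated at 3,000 cells/well and preincubated 5 hr at 37C, then given compound plus R1881 agonist for 16 h. ONE-Glo luminescence was read.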

[17] = biological target: Androgen receptor (Homo sapiens) (UniProt P10275); test: qHTS assay to identify small molecule agonists of the androgen receptor (AR) signaling pathway using the MDA cell line (AID 743040; further: nearly all actives have a fitted effect of over 20% in size)
How it was run: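 Cell-based luciferase reporter: MDA-kb2, MMTV promoter (AR + GR response elements). 16 h compound exposure at 37C; ONE-Glo, 30 min RT, luminescence.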

Measured: Potency

CCCCOC(=O)C(C)OC(=O)CCC (stereo not given)
not listed: [14] | [15] | [16] | [17]
inactive: all other assays above

COc1cc(C=O)ccc1OC(=O)C(C)C
not listed: [6] | [15] | [16] | [17]
inactive: all other assays above

NS(=O)(=O)c1ccc(Cl)c(S(N)(=O)=O)c1
not listed: [6] | [16] | [17]
inactive: all other assays above

COc1cccc2sc(N)nc12
not listed: [6] | [8] | [9] | [17]
inactive: all other assays above

CCCCCC1CCCC(=O)O1 (stereo not given)
not listed: [6] | [14] | [16] | [17]
inactive: all other assays above

CCCCCC1Nc2cc(C(F)(F)F)c(S(N)(=O)=O)cc2S(=O)(=O)N1 (stereo not given)
not listed: [14] | [16] | [17]
inactive: all other assays above

C=CCOc1c(Br)cc(Br)cc1Br
not listed: [9] | [16] | [17]
inactive: all other assays above

O=c1[nH]c(=O)c2ccccc2o1
not listed: [8] | [9]
inactive: all other assays above

COc1cc2c3cc1Oc1cc(ccc1O)C[C@@H]1c4c(cc(OC)c(O)c4Oc4ccc(cc4)C[C@@H]3N(C)CC2)CC[N+]1(C)C
not listed: [8] | [9] | [16] | [17]
inactive: all other assays above

CCC(C)(CCC(C)C)C(=O)[O-].CCC(C)(CCC(C)C)C(=O)[O-].[Zn+2] (stereo not given)
not listed: [8] | [9] | [14] | [15] | [16] | [17]
inactive: all other assays above

CC(C)CCCC(C)CC=O (stereo not given)
not listed: [6] | [8] | [9] | [16] | [17]
inactive: all other assays above

Reference: PubChem BioAssay (Tox21)
